Activity calls are given as the source filed them. How the source made its calls: active means hit-call score of the fitted dose curve at least 0.9, where 1 is the maximum; inactive means score below 0.9.
Assays:
[1] = read-out: Tissue Factor, F3 (gene 2152); test: BSK_CASM3C_TissueFactor: BioMAP Diversity Plus: CASM3C Assay for Tissue Factor Biomarker Activity (AID 2283052); settings: primary human coronary artery smooth muscle cells; actives raise or lower the signal;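 further: cell surface tissue factor protein level read by ELISA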
[2] = read-out: Interferon-gamma inducible Protein 10 (IP10), CXCL10 (gene 3627); test: BSK_hDFCGF_IP10: BioMAP Diversity Plus: hDFCGF Assay for Interferon-gamma inducible Protein 10 (IP10) Biomarker Activity (AID 2283053); settings: primary human foreskin fibroblasts; actives raise or lower the signal
Outline: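 Chemical-treated human skin fibroblasts (primary) were sampled at 24 h for IP-10 by ELISA. Both increases and decreases relative to DMSO were scored.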

[3] = read-out: Urokinase-type plasminogen activator receptor (uPAR), PLAUR (gene 5329); test: BSK_CASM3C_uPAR: BioMAP Diversity Plus: CASM3C Assay for Urokinase-type plasminogen activator receptor (uPAR) Biomarker Activity (AID 2283054); settings: primary human coronary artery smooth muscle cells; actives raise or lower the signal;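 further: cell-surface uPAR protein level quantified by ELISA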
[4] = read-out: Vascular cell adhesion molecule 1 (VCAM1), VCAM1 (gene 7412); test: BSK_CASM3C_VCAM1: BioMAP Diversity Plus: CASM3C Assay for Vascular cell adhesion molecule 1 (VCAM1) Biomarker Activity (AID 2283055); settings: primary human coronary artery smooth muscle cells; actives raise or lower the signal;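 further: VCAM-1 protein level quantified by ELISA on the cells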
[5] = read-out: Collagen III, COL3A1 (gene 1281); test: BSK_hDFCGF_CollagenIII: BioMAP Diversity Plus: hDFCGF Assay for Collagen III Biomarker Activity (AID 2283056); settings: primary human foreskin fibroblasts; actives raise or lower the signal
Outline: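 Cells: human foreskin fibroblasts, primary. Dosing followed by 24 h incubation, then ELISA for collagen III. Both increases and decreases scored relative to DMSO.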

[6] = read-out: Epidermal growth factor receptor (EGFR), EGFR (gene 1956); test: BSK_hDFCGF_EGFR: BioMAP Diversity Plus: hDFCGF Assay for Epidermal growth factor receptor (EGFR) Biomarker Activity (AID 2283057); settings: primary human foreskin fibroblasts; actives raise or lower the signal
Outline: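 Cell-based multiplexed assay in primary human foreskin fibroblasts. EGFR is read by ELISA 24 h after treatment and compared with DMSO controls.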

[7] = read-out: Interleukin-8 (IL8), CXCL8 (gene 3576); test: BSK_hDFCGF_IL8: BioMAP Diversity Plus: hDFCGF Assay for Interleukin-8 (IL8) Biomarker Activity (AID 2283058); settings: primary human foreskin fibroblasts; actives raise or lower the signal
Outline: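 IL-8 levels from compound-treated primary human fibroblasts were read by ELISA at 24 h, with DMSO serving as baseline for bidirectional fitting.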

[8] = BSK_hDFCGF_Proliferation: Cell Proliferation Assessment in the BioMAP Diversity Plus: hDFCGF Assay (AID 2283059); settings: primary human foreskin fibroblasts;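 further: curves fitted for both rise and fall of signal versus DMSO baseline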
Outline: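 Sub-confluent human foreskin fibroblast cultures receive test chemical […]. Relative cell number is quantified by sulforhodamine B staining (0.1%, after 10% TCA fixation) at 560 nm, with bidirectional fitting referenced to DMSO.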

[9] = read-out: Macrophage colony-stimulating factor (MCSF), CSF1 (gene 1435); test: BSK_hDFCGF_MCSF: BioMAP Diversity Plus: hDFCGF Assay for Macrophage colony-stimulating factor (MCSF) Biomarker Activity (AID 2283060); settings: primary human foreskin fibroblasts; actives raise or lower the signal
Outline: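 M-CSF levels, determined by ELISA, are taken at 24 h after dosing human skin fibroblasts. Responses in either direction are fitted with DMSO serving as the baseline.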

[10] = read-out: TIMP metallopeptidase inhibitor 1 (TIMP1), TIMP1 (gene 7076); test: BSK_hDFCGF_TIMP1: BioMAP Diversity Plus: hDFCGF Assay for TIMP metallopeptidase inhibitor 1 (TIMP1) Biomarker Activity (AID 2283062); settings: primary human foreskin fibroblasts; actives raise or lower the signal
Outline: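 Fibroblasts from human foreskin are treated with test chemical and harvested at 24 h. TIMP-1 is quantified by ELISA, and gain or loss of signal is scored against DMSO.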

[11] = read-out: Matrix Metallopeptidase 1 (MMP1), MMP1 (gene 4312); test: BSK_hDFCGF_MMP1: BioMAP Diversity Plus: hDFCGF Assay for Matrix Metallopeptidase 1 (MMP1) Biomarker Activity (AID 2283064); settings: primary human foreskin fibroblasts; actives raise or lower the signal
Outline: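 MMP1 levels quantified by ELISA 24 h after dosing human dermal fibroblast cultures, with parallel SRB total-protein staining for overt cytotoxicity. Data fitted in both directions against DMSO baseline.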

[12] = read-out: Vascular cell adhesion molecule 1 (VCAM1), VCAM1 (gene 7412); test: BSK_hDFCGF_VCAM1: BioMAP Diversity Plus: hDFCGF Assay for Vascular cell adhesion molecule 1 (VCAM1) Biomarker Activity (AID 2283065); settings: primary human foreskin fibroblasts; actives raise or lower the signal;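 on AC50: VCAM-1 protein level quantified by ELISA after 24 h chemical exposure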
Outline: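 Cells are dosed, cultured for 24 h, then VCAM-1 is quantified by ELISA; signal increases and decreases are both fitted relative to DMSO.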

[13] = read-out: Plasminogen activator inhibitor-1 (PAI1), SERPINE1 (gene 5054); test: BSK_hDFCGF_PAI1: BioMAP Diversity Plus: hDFCGF Assay for Plasminogen activator inhibitor-1 (PAI1) Biomarker Activity (AID 2283066); settings: primary human foreskin fibroblasts; actives raise or lower the signal
Outline: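 Human skin fibroblast cultures receive chemical for 24 h before PAI-1 is measured by ELISA; signal changes are fitted bidirectionally against DMSO-treated wells.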

[14] = read-out: Intercellular Adhesion Molecule 1 (ICAM1), ICAM1 (gene 3383); test: BSK_KF3CT_ICAM1: BioMAP Diversity Plus: KF3CT Assay for Intercellular Adhesion Molecule 1 (ICAM1) Biomarker Activity (AID 2283067); settings: primary human keratinocytes with fibroblasts; actives raise or lower the signal
Outline: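 Dose the keratinocyte/fibroblast co-culture, wait 24 h, measure ICAM-1 by ELISA, then fit increases or decreases against DMSO. Cytotoxicity is checked in parallel cultures by SRB total-protein staining.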

[15] = BSK_KF3CT_SRB: Viability Assessment in the BioMAP Diversity Plus: KF3CT Assay (AID 2283069); settings: primary human keratinocytes with fibroblasts;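 further: total protein by sulforhodamine B staining as a cytotoxicity measure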
Outline: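 Cytotoxicity was gauged by SRB staining (0.1% SRB, 10% TCA fixation, 560 nm) of parallel cultures at 24 h. The cells were primary human skin keratinocytes co-cultured with fibroblasts, and activity was fitted in both directions against DMSO.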

[16] = read-out: Interleukin-1 alpha (IL1a), IL1A (gene 3552); test: BSK_KF3CT_IL1a: BioMAP Diversity Plus: KF3CT Assay for Interleukin-1 alpha (IL1a) Biomarker Activity (AID 2283070); settings: primary human keratinocytes with fibroblasts; actives raise or lower the signal
Outline: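 IL-1a was detected by ELISA 24 h after chemical treatment of a co-culture of human skin keratinocytes and foreskin fibroblasts. Gain or loss of signal was fitted against the DMSO baseline.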

c1ccc2sc(SN(C3CCCCC3)C3CCCCC3)nc2c1
outcome [1]: inactive
outcome [2]: inactive
outcome [3]: inactive
outcome [4]: inactive
outcome [5]: inactive
outcome [6]: inactive
outcome [7]: inactive
AC50 [8]: 2.77 µM (active)
AC50 [9]: 0.951 µM (active)
outcome [10]: inactive
outcome [11]: inactive
outcome [12]: inactive
AC50 [13]: 2.8 µM (active)
outcome [14]: inactive
outcome [15]: inactive

CCCCC(CC)COCCC#N (configuration not stated)
outcome [1]: inactive
AC50 [2]: 20 µM (active)
outcome [3]: inactive
outcome [4]: inactive
AC50 [5]: 24.1 µM (active)
outcome [6]: inactive
outcome [7]: inactive
AC50 [8]: 11.1 µM (active)
outcome [9]: inactive
AC50 [10]: 20 µM (active)
outcome [11]: inactive
AC50 [12]: 7.05 µM (active)
outcome [13]: inactive
outcome [14]: inactive
outcome [15]: inactive
outcome [16]: inactive

O=C=NC1CCC(CC2CCC(N=C=O)CC2)CC1 (configuration not stated)
outcome [1]: inactive
outcome [2]: inactive
outcome [3]: inactive
outcome [4]: inactive
outcome [5]: inactive
outcome [6]: inactive
outcome [7]: inactive
AC50 [8]: 28.5 µM (active)
AC50 [9]: 4.84 µM (active)
outcome [10]: inactive
outcome [11]: inactive
outcome [12]: inactive
AC50 [13]: 25.6 µM (active)
outcome [14]: inactive
outcome [15]: inactive

CC1COc2ccccc2N1C(=O)C(Cl)Cl (configuration not stated)
AC50 [1]: 4.8 µM (active)
outcome [2]: inactive
AC50 [3]: 7.08 µM (active)
AC50 [4]: 10.2 µM (active)
AC50 [5]: 0.0289 µM (active)
outcome [6]: inactive
outcome [7]: inactive
AC50 [8]: 8.61 µM (active)
outcome [9]: inactive
outcome [10]: inactive
AC50 [11]: 20 µM (active)
AC50 [12]: 1.78 µM (active)
AC50 [13]: 0.0533 µM (active)
outcome [14]: inactive
outcome [15]: inactive
AC50 [16]: 0.629 µM (active)

O=C1OC2(c3cc(Br)c(O)c(Br)c3Oc3c2cc(Br)c(O)c3Br)c2c(Cl)c(Cl)c(Cl)c(Cl)c21
outcome [1]: inactive
AC50 [2]: 20.8 µM (active)
outcome [3]: inactive
AC50 [4]: 9.53 µM (active)
AC50 [5]: 4.38 µM (active)
AC50 [6]: 1.96 µM (active)
AC50 [7]: 22 µM (active)
AC50 [8]: 4.03 µM (active)
AC50 [9]: 1.56 µM (active)
AC50 [10]: 11.5 µM (active)
AC50 [11]: 3.42 µM (active)
AC50 [12]: 4.38 µM (active)
AC50 [13]: 2.43 µM (active)
AC50 [14]: 8.86 µM (active)
AC50 [15]: 4.07 µM (active)

Cc1ccc(O)c(C(C)(C)C)c1
AC50 [1]: 36.3 µM (active)
AC50 [2]: 34.9 µM (active)
AC50 [3]: 20 µM (active)
AC50 [4]: 30 µM (active)
AC50 [5]: 30.4 µM (active)
outcome [6]: inactive
outcome [7]: inactive
AC50 [8]: 13.6 µM (active)
AC50 [9]: 30.9 µM (active)
AC50 [10]: 27.6 µM (active)
AC50 [11]: 33.4 µM (active)
AC50 [12]: 39.1 µM (active)
AC50 [13]: 30.7 µM (active)
AC50 [14]: 34.3 µM (active)
AC50 [15]: 35.2 µM (active)

Source: PubChem BioAssay (EPA / NIEHS)
